# Experimental data reported in PubChem BioAssay (Tox21).
# Results filed as inconclusive are left out. A call without a number means that no potency is given here. Some structures have more than one record in an assay (separate samples or runs), and their calls can disagree. Calls of active or inactive are those of the source. Unless noted, calls come from the whole dose curve; as a rule, active = well fitted curve in the direction sought with a large enough effect in the repeat runs; inconclusive = weak or mixed curves; inactive = no such curve, though single readings can be large; an effect the other way counts as inactive or inconclusive.
# Assays:
# [1] = qHTS assay to identify small molecule agonists of the peroxisome proliferator-activated receptor delta (PPARd) signaling pathway - cell viability counter screen (AID 743211); note: nearly all actives have a fitted effect of over 55% in size
# Method in brief: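 Counter screen for cytotoxicity run in parallel with the PPARd reporter screen. Beta-lactamase reporter HEK293H cells exposed to compounds 17 h; ATP-based CellTiter-Glo luminescence quantified viability.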
# [2] = target: Peroxisome proliferator-activated receptor delta (Homo sapiens) (UniProt Q03181); assay: qHTS assay to identify small molecule agonists of the peroxisome proliferator-activated receptor delta (PPARd) signaling pathway (AID 743212; calls by dose curve;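 note: HEK293H cells with PPARd UAS beta-lactamase reporter GeneBLAzer system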)
# Method in brief: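 Beta-lactamase reporter readout: a ratiometric FRET signal from the LiveBLAzer substrate after 2 h at room temperature. Compound exposure at 37 °C in PPARδ-bla HEK293H cells driven by an upstream activator sequence.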
# [3] = qHTS assay to identify small molecule antagonists of the peroxisome proliferator-activated receptor delta (PPARd) signaling pathway - cell viability counter screen (AID 743213); note: nearly all actives have a fitted effect of over 50% in size; note: potency is the fitted concentration of half-maximal effect
# Method in brief: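 CellTiter-Glo was added to PPARd-bla HEK293H wells following 17 h compound treatment in the presence of 300 nM L165041. Luminescence was recorded after 30 min at room temperature.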
# [4] = target: Peroxisome proliferator-activated receptor delta (Homo sapiens) (UniProt Q03181); assay: qHTS assay to identify small molecule antagonists of the peroxisome proliferator-activated receptor delta (PPARd) signaling pathway (AID 743215; active = well fitted inhibition curve with a large enough effect in the signal ratio in the repeat runs, not every such curve was filed as active; the % refers to the signal ratio;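 note: cells stimulated with agonist L165041 at 300 nM final during compound exposure; series mostly up to about 62 µM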)
# Method in brief: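 Screen format: qHTS, antagonist mode. HEK293H PPARd-bla cells received compound and 300 nM L165041 (final), 17 h, 37 C. Beta-lactamase detected via FRET substrate fluorescence, 2 h, room temperature.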
# [5] = target: Bile acid receptor (Homo sapiens) (UniProt Q96RI1); assay: qHTS assay to identify small molecule antagonists of the farnesoid-X-receptor (FXR) signaling pathway (AID 743217; active = well fitted inhibition curve with a large enough effect in the signal ratio in the repeat runs, not every such curve was filed as active; the % refers to the signal ratio)
# Method in brief: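 Quantitative HTS, beta-lactamase reporter format: FXR-UAS-bla HEK 293T cells co-treated 16 h at 37 °C with compounds and 50 uM final chenodeoxycholic acid, then read by B/G FRET fluorescence.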
# [6] = qHTS assay to identify small molecule agonists of the farnesoid-X-receptor (FXR) signaling pathway - cell viability counter screen (AID 743218); note: nearly all actives have a fitted effect of over 45% in size; note: potency is the fitted concentration of half-maximal effect
# Method in brief: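 Same-well cytotoxicity check on FXR-UAS-bla HEK 293T cells: 5 h attachment, 16 h compound at 37 C, CellTiter-Glo luminescence read at room temperature after 30 min.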
# [7] = target: Bile acid receptor (Homo sapiens) (UniProt Q96RI1); assay: qHTS assay to identify small molecule agonists of the farnesoid-X-receptor (FXR) signaling pathway (AID 743220; active = well fitted activation curve with a large enough effect in the signal ratio in the repeat runs, not every such curve was filed as active; the % refers to the signal ratio)
# Method in brief: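 FXR-UAS-bla HEK 293T cells carrying a UAS-driven beta-lactamase reporter were plated for 5 h at 37C/5% CO2, then exposed to DMSO-dissolved Tox21 10K compounds for 16 h at 37C. A LiveBLAzer B/G FRET substrate was loaded for 2 h at room temperature before fluorescence reading.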
# [8] = qHTS assay to identify small molecule antagonists of the farnesoid-X-receptor (FXR) signaling pathway - cell viability counter screen (AID 743221; active = well fitted cell-killing curve with a large enough effect in the repeat runs, not every such curve was filed as active; note: nearly all actives have a fitted effect of over 50% in size)
# Method in brief: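 Multiplexed counter screen: viability of FXR-bla HEK 293T cells under agonist stimulation by chenodeoxycholic acid (50 uM, final) and test compound for 16 h at 37 C, measured by CellTiter-Glo luminescence in the reporter wells.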
# [9] = target: Vitamin D3 receptor (Homo sapiens) (UniProt P11473); assay: qHTS assay to identify small molecule agonists of the vitamin D receptor (VDR) signaling pathway (AID 743222; calls by dose curve)
# Method in brief: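 Using LiveBLAzer B/G FRET detection, agonism was scored in VDR-bla cells exposed overnight (16 h, 37C) to DMSO-dissolved compounds; substrate incubation was 2 h at room temperature.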
# [10] = target: Vitamin D3 receptor (Homo sapiens) (UniProt P11473); assay: qHTS assay to identify small molecule antagonists of the vitamin D receptor (VDR) signaling pathway (AID 743223; active = well fitted inhibition curve with a large enough effect in the signal ratio in the repeat runs, not every such curve was filed as active; the % refers to the signal ratio)
# Method in brief: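 Cells carrying a VDR-driven beta-lactamase reporter (VDR-bla) were co-treated with compound and 3 nM final 1alpha,25-dihydroxyvitamin D3 for 16 h at 37C; reporter activity was measured as FRET substrate fluorescence after 2 h at room temperature.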
# Sequence of Peroxisome proliferator-activated receptor delta (Homo sapiens) (Q03181 whole entry, looked up): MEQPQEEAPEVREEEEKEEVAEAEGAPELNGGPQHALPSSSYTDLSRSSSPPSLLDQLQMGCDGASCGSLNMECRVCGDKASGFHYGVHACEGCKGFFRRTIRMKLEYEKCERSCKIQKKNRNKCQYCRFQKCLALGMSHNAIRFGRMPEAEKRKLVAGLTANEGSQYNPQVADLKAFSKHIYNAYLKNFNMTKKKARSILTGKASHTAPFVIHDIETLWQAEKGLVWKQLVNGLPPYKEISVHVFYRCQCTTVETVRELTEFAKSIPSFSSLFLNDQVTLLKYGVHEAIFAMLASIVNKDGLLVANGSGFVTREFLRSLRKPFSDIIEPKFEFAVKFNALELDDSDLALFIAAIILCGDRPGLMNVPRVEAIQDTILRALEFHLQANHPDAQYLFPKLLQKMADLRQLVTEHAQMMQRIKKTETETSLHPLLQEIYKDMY
# Sequence of Bile acid receptor (Homo sapiens) (Q96RI1 whole entry, looked up): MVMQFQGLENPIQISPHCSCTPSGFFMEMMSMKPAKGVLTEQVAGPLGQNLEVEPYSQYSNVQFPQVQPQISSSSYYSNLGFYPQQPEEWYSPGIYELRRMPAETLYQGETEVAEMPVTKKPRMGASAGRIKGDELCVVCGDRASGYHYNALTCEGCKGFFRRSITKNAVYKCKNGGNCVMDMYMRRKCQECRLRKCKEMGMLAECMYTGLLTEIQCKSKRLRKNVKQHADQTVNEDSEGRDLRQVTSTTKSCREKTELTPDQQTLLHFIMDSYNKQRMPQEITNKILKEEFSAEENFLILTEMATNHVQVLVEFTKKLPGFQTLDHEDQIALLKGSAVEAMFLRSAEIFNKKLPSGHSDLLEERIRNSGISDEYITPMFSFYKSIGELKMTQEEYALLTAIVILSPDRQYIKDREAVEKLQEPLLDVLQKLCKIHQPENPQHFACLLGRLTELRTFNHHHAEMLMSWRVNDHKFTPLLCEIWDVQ
# Sequence of Vitamin D3 receptor (Homo sapiens) (P11473 whole entry, looked up): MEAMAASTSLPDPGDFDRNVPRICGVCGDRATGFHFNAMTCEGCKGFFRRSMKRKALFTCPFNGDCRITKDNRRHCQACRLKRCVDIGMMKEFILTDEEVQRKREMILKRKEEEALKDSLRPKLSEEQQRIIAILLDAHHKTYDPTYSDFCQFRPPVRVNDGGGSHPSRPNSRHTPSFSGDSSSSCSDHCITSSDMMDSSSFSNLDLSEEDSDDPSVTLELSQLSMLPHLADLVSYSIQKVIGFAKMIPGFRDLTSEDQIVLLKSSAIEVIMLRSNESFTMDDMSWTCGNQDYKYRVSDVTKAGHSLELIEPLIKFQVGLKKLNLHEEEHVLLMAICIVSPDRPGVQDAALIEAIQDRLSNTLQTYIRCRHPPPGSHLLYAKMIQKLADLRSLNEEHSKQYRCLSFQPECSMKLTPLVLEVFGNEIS
Structure (SMILES),Potency [1],outcome [2],Potency [3],outcome [4],Potency [5],Potency [6],outcome [7],Potency [8],outcome [9],outcome [10]
CCCN1C=CN(C)C1,inactive,inactive,inactive,inactive,inactive,inactive,inactive,inactive,inactive,inactive
Cc1ccc(S(=O)(=O)NCl)cc1,inactive,inactive,inactive,inactive,–,inactive,–,inactive,–,–
CC(=O)[C@H]1CC[C@H]2[C@@H]3CC=C4C[C@@H](O)CC[C@]4(C)[C@H]3CC[C@]12C,inactive,inactive,inactive,inactive,inactive,inactive,inactive,inactive,inactive,inactive
O=C(O)c1cc(=O)[nH]c(=O)[nH]1,inactive,inactive,inactive,inactive,–,inactive,–,inactive,–,–
O=C(O)COCCN1CCN(C(c2ccccc2)c2ccc(Cl)cc2)CC1 (centres undefined),inactive,inactive,inactive,inactive,inactive,inactive,inactive,inactive,inactive,inactive
O=C(O)CCCCCCCCCCCC(=O)O,inactive,inactive,inactive,inactive,inactive,inactive,inactive,inactive,inactive,inactive
CC(C)(C)c1cccc(C(C)(C)C)c1O,inactive,inactive,inactive,inactive,inactive,inactive,inactive,inactive,–,–
Brc1nc2ccccc2s1,inactive,inactive,inactive,inactive,inactive,inactive,inactive,inactive,inactive,–
O=C(O)c1ccc(O)cc1,inactive,inactive,inactive,inactive,inactive,inactive,inactive,inactive,–,–
FC(F)(F)C(Cl)Br (centres undefined),inactive,inactive,inactive,inactive,–,inactive,–,inactive,–,–
Cc1ccc([N+](=O)[O-])c(C)c1,inactive,inactive,inactive,inactive,inactive,inactive,inactive,inactive,inactive,inactive
Nc1cc(Cl)c(N)c(Cl)c1,inactive,inactive,inactive,inactive,inactive,inactive,inactive,inactive,inactive,–
Oc1c(Cl)ccc(Cl)c1Cl,inactive,inactive,inactive,inactive,inactive,inactive,inactive,inactive,inactive,inactive
CN(C)/N=N/c1nc[nH]c1C(N)=O,inactive,inactive,inactive,inactive,inactive,inactive,inactive,inactive,–,–
CCOC(=O)C(C)Oc1ccc(Oc2cnc3cc(Cl)ccc3n2)cc1 (centres undefined),inactive,inactive,inactive,inactive,inactive,inactive,inactive,inactive,inactive,–
C=C[Si](OCCOC)(OCCOC)OCCOC,inactive,inactive,inactive,inactive,inactive,inactive,inactive,inactive,inactive,inactive
Nc1ccc2c(O)cc(S(=O)(=O)O)cc2c1,inactive,inactive,inactive,inactive,–,inactive,–,inactive,–,–
C=CCCCCCCCCCC,inactive,inactive,inactive,inactive,–,inactive,–,inactive,–,–
C1CN(SSN2CCOCC2)CCO1,inactive,inactive,inactive,inactive,inactive,inactive,inactive,inactive,–,–
C=CN1CCCC1=O,inactive,inactive,inactive,inactive,–,inactive,–,inactive,–,–
CCCCCCCCCCCCO,inactive,inactive,inactive,inactive,inactive,inactive,inactive,inactive,inactive,inactive
C=CC(=O)OCCCC,inactive,inactive,inactive,inactive,inactive,inactive,inactive,inactive,inactive,inactive
c1ccc2cc3ccccc3cc2c1,inactive,inactive,inactive,inactive,inactive,inactive,inactive,inactive,inactive,inactive
CCO[Si](CCCNC(N)=O)(OCC)OCC,inactive,inactive,inactive,inactive,inactive,inactive,inactive,inactive,inactive,inactive
NCCOCCO,inactive,inactive,inactive,inactive,inactive,inactive,inactive,inactive,inactive,inactive
c1ccc2c(c1)ccc1cc3c(ccc4ccccc43)cc12,inactive,inactive,inactive,inactive,inactive,inactive,inactive,inactive,–,–

Structure (SMILES),Potency [1],outcome [2],Potency [3],outcome [4],Potency [5],Potency [6],outcome [7],Potency [8],outcome [9],outcome [10]
CC(C)[N+](C)(CCOC(=O)C1c2ccccc2Oc2ccccc21)C(C)C,inactive,inactive,inactive,inactive,inactive,inactive,inactive,inactive,inactive,inactive
O=[Se](O)O,inactive,inactive,inactive,inactive,–,inactive,–,inactive,–,–
CC(=O)OC(C)C,inactive,inactive,inactive,inactive,inactive,inactive,inactive,inactive,inactive,inactive
COC(=O)c1ccc(C)cc1,inactive,inactive,inactive,inactive,inactive,inactive,inactive,inactive,inactive,inactive
c1ccc2c(c1)[nH]c1ccccc12,inactive,inactive,inactive,inactive,–,inactive,–,inactive,–,–
CC1(C)OC(=O)NC1=O,inactive,inactive,inactive,inactive,inactive,inactive,inactive,inactive,inactive,inactive
IC(I)I,inactive,inactive,inactive,inactive,inactive,inactive,inactive,inactive,–,–
O=C(O)CCCC(=O)O,inactive,inactive,inactive,inactive,–,inactive,–,inactive,–,–
Cc1ccc(C)c(O)c1,inactive,inactive,inactive,inactive,inactive,inactive,inactive,inactive,inactive,inactive
C=C[C@H]1CN2CC[C@H]1C[C@@H]2[C@@H](O)c1ccnc2ccc(OC)cc12,inactive,inactive,inactive,inactive,–,24.1 µM (active) and inactive,–,inactive,–,–
O=Cc1ccccc1C=O,inactive,inactive,24.5 µM (active) and inactive,inactive,–,inactive,–,inactive,–,–
CCCCCCCC/C=C\CCCCCCCC(=O)O,inactive,inactive,inactive,inactive,inactive,inactive,inactive,inactive,–,–
[Na+],inactive,inactive,inactive,inactive,–,inactive,–,inactive,–,–
CC(=O)[C@@]1(O)CC[C@H]2[C@@H]3C[C@H](C)C4=CC(=O)C=C[C@]4(C)[C@@]3(F)[C@@H](O)C[C@@]21C,inactive,inactive,inactive,–,inactive,inactive,inactive,inactive,inactive,inactive
OCCNCCO,inactive,inactive,inactive,inactive,–,inactive,–,inactive,inactive,inactive
Nc1ccc(N)c(Cl)c1,inactive,inactive,inactive,inactive,–,inactive,–,inactive,inactive,–
C=CCOC(=O)C(=C)C,inactive,inactive,inactive,inactive,–,inactive,–,inactive,inactive,inactive
C[C@]12CC[C@@H]3c4ccc(O)cc4CC[C@H]3[C@@H]1CC[C@H]2O,inactive,inactive,inactive,inactive,–,inactive,–,inactive,inactive,inactive
CC(C)=CCO,inactive,inactive,inactive,–,–,inactive,–,inactive,inactive,inactive
ClC/C=C/CCl,inactive,inactive,inactive,inactive,–,inactive,–,inactive,inactive,inactive
CC(=O)Oc1ccc(C(c2ccc(OC(C)=O)cc2)c2ccccn2)cc1,inactive,inactive,inactive,inactive,–,inactive,–,–,–,inactive
[O-]/[N+](=N\O)c1ccccc1,inactive,inactive,inactive,inactive,–,inactive,–,inactive,inactive,inactive
C[C@]12CC[C@@H]3c4ccc(O)cc4CC[C@H]3[C@@H]1CC[C@@H]2O,inactive,inactive,inactive,inactive,–,inactive,–,inactive,inactive,inactive
O=S1(=O)CCCO1,inactive,inactive,inactive,–,–,inactive,–,inactive,inactive,inactive
O=C1CCc2ccccc2O1,inactive,inactive,inactive,inactive,–,inactive,–,inactive,inactive,inactive
CC1=CC(C)(C)Nc2ccccc21,inactive,inactive,inactive,inactive,–,inactive,–,inactive,inactive,–
